aSyn 5UTR act – Activators via SNCA 5'UTR binding, MLPCN; alpha-synuclein 5'UTR reporter, activators screen; activity score, % (tested at 7.5 µM), hits read low; hit rate 7.1% among 300,000; in the data active = activity score below about -60%
Numbers without * were called inactive. Not all results are given here.

SMILES | aSyn 5UTR act
O=C(NCc1ccco1)c1cccc(-c2nnc(-c3ccccc3)o2)c1 | -71.0*
Cc1nnc(SCc2ccc(F)cc2)s1 | -69.0*
O=C(NC1=NCCS1)C12CC3CC(C1)CC(C(=O)NC1=NCCS1)(C3)C2 | -70.9*
Cc1nn2c(-c3ccccc3)ccnc2c1-c1ccccc1 | -139.5*
CC(=O)Nc1nc(NC(=O)/C=C/c2ccccc2)n(-c2ccccc2)n1 | 78.9
CC(C)=CC(=O)NCCc1ccccc1 | -63.8*
CCOc1ccc2c(c1)OC(c1ccc(C)cc1)(C(F)(F)F)NC2=O (stereo not given) | 95.8
Brc1ccc(-c2nnc(-c3ccco3)o2)cc1 | -146.3*
O=C(Nc1cc([N+](=O)[O-])ccc1F)c1cccs1 | -70.3*
CC(=O)c1ccc(NC(=O)CNCc2cccs2)cc1 | -134.0*
O=C(CCc1ccccc1)NC(c1cccs1)c1cc(Cl)c2cccnc2c1O (stereo not given) | 88.2
Cc1ccc2nc(NC(=O)C3CC3C)sc2c1 (stereo not given) | -104.9*
COc1ccc(NC(=O)/C(C#N)=C\c2cc(C)n(-c3ccc4c(c3)OCO4)c2C)cc1 | -107.0*
CC(=O)NCc1ccc(C(=O)CCl)s1 | -64.3*
COc1ccc(C(=O)/C=C2/C(=O)Nc3ccccc32)cc1 | -98.9*
CNc1oc(/C=C/c2cccc(OC)c2)nc1C#N | -179.7*
CCCCC(=O)Nc1nc2ccc(C(=O)OC)cc2s1 | -113.8*
c1ccc(Sc2ncnc3c2oc2ccccc23)cc1 | -180.2*
S=C(NCc1ccco1)Nc1ccc(Br)cc1Cl | -141.0*
Cc1ccc(CN=C(N)Nc2nc(C)cc(C)n2)cc1 | 117.0
Cc1ccc(NC(=O)c2ccc(OC(=O)c3cc4ccccc4o3)cc2)cc1 | -124.1*
COc1ccc(-n2ncc(Cl)c(Cl)c2=O)cc1 | -154.5*
CSc1nc(N(C)NC(=O)c2ccc(Cl)cc2)c2ccccc2n1 | 92.6
Nc1ccc(C(=O)Nc2ccc(NC(=O)c3ccco3)c(O)c2)cc1 | -81.6*
S=C(Nc1ccc(Cl)cc1Cl)NC1CCCCC1 | -126.7*
SMILES | aSyn 5UTR act
COc1ccc(NC(=O)c2cc(-c3cc(C)ccc3O)n[nH]2)cc1Cl | -72.5*
S=C(NCCc1ccccc1)Nc1ccc(Br)cc1 | -126.4*
CC1(C)CC(=O)c2sc(N3CCCCC3)nc2C1 | -90.6*
CCOc1ccc(-c2noc(CCC(=O)O)n2)cc1 | 60.5
COc1ccc(NC2=C(Cl)C(=O)N(CCc3ccccc3)C2=O)c(OC)c1 | -177.3*
COc1cc(/C=C(/C(=O)c2cccs2)c2nc3ccccc3[nH]2)ccc1O | -86.0*
O=[N+]([O-])c1ccc(N/N=C/c2cn(-c3ccccc3)nc2-c2ccccc2)cc1 | -71.0*
COc1ccc(/C=C/C(=O)Nc2cccnc2Cl)cc1 | -224.2*
COc1ccc(-c2nnc(SCc3ccccn3)n2C)cc1 | -66.8*
O=C(c1ccccc1)N1C(=O)C(c2ccccc2)Oc2ccccc21 (stereo not given) | 81.7
CCCCC(=O)Nc1cccc(-c2cn3ccccc3n2)c1 | -77.9*
COc1ccc(NC(=S)NNC(=O)c2cccs2)cc1 | -80.6*
C(=N\Nc1ccccn1)/c1ccc(N2CCOCC2)cc1 | -182.4*
CCC(=O)NCCc1nc2cc(NC(=O)c3ccc(Cl)cc3)ccc2n1C | -175.1*
CCCC#Cc1ccc2c(c1)COc1c3ccccc3nn1-2 | -75.7*
CCOC(=O)/C(C#N)=C/Nc1ccccc1OC | -121.7*
Cc1ccccc1NC(=S)c1nc2ccccc2[nH]1 | -144.9*
Clc1ccccc1OCCn1nnc2ccccc21 | -169.1*
Cc1cc(O)c(C)c(O)c1/C=N/NC(=O)c1cccnc1 | 68.5
O=C(NCc1ccco1)c1sc2cc(Cl)ccc2c1Cl | -65.9*
C/C(=N\NC(=O)c1ccccc1O)c1ccc(Br)s1 | -161.9*
O=C(NCc1ccccn1)c1ccc(Cn2c(=S)[nH]c3ccc(Br)cc3c2=O)cc1 | 40.4
C/C(CC(=O)Nc1ccc(Cl)c(C(F)(F)F)c1)=N\NC(=O)c1ccccc1O | -82.1*
CCc1nnc(NC(=S)Nc2ccccc2)s1 | -123.5*
Cc1cccc(OCCOC(=O)c2c(-c3ccccc3)noc2C)c1 | -96.7*
SMILES | aSyn 5UTR act
CCOC(=O)C1CCCN(C(=O)CCc2nnc(-c3ccc(C(C)=O)s3)o2)C1 (stereo not given) | -134.4*
Cc1ccc(CNc2ccc3c(c2)OCO3)c(C)c1 | -98.1*
O=C(Nc1ccccc1)OCC1CCCO1 (stereo not given) | -83.9*
O=C(Nc1cccc2ncccc12)c1ccc([N+](=O)[O-])o1 | -169.5*
CC1Oc2ccccc2C=C1/C=N/NC(=O)c1ccccc1 (stereo not given) | -159.1*
O=Nc1ccc(O)c2ncccc12 | -235.5*
COc1ccc(/C=N/NC(=O)c2cccnc2)cc1COc1ccc([N+](=O)[O-])c(C)c1 | 97.9
CCOC(=O)c1c(C)[nH]c(C2=NNC(=Nc3ccccc3)SC2)c1C | -96.8*
O=[N+]([O-])c1cc(-c2nc(-c3ccncc3)no2)cc([N+](=O)[O-])c1 | -118.3*
COc1ccc(/C(N)=N/OC(=O)c2ccc3c(c2)OCO3)cc1 | -98.3*
Cn1cc(NC(=O)OCc2ccc(Cl)cc2)c(C(F)(F)F)n1 | -108.9*
COCCn1c(C)cc(C(=O)COC(=O)c2ccc([N+](=O)[O-])o2)c1C | -90.2*
COc1cccc(C(=O)Nc2ccc(N3CCN(C(=O)c4cccs4)CC3)cc2)c1 | -162.0*
CN(C)c1ccc(/C=C/c2ccc3ccccc3n2)cc1 | 89.1
CC(=O)n1nc(-c2ccc(C)cc2)nc1NCc1ccco1 | -160.7*
COc1ccc(-c2c(C)nn(-c3ccccc3)c2N)cc1 | -110.5*
Cc1cc(NC(=O)CSc2ccc(-c3nc4cc(C)c(C)cc4[nH]3)cn2)no1 | -99.9*
Cc1ccc(C(=O)N2CCN3C(=O)c4ccccc4C23c2ccc(Cl)cc2)cc1 (stereo not given) | -68.6*
Cc1oc2c(c1C(=O)c1ccccc1)C(=O)C(=O)c1ccccc1-2 | 126.8
Cc1ccc(Oc2ccc(Cl)cc2N)cc1 | -85.3*
Cc1ccc(NC(=O)c2ccc(F)cc2F)cc1 | -195.0*
O=[N+]([O-])c1ccccc1NCCNc1ncc(C(F)(F)F)cc1Cl | -77.0*
N/C(Cc1nc(-c2ccc(Br)cc2)cs1)=N\O | -95.8*
O=c1c2c3c(sc2nc2n1CCCCC2)C(O)CCC3 (stereo not given) | -85.0*
CCOCC(=O)Nc1cc(C(=O)Nc2cc(C)cc(C)c2)ccc1Cl | -66.2*
SMILES | aSyn 5UTR act
COc1ccc(/C=C/C(=O)c2ccc(O)cc2)cc1 | -196.3*
CC1=NN(c2ccccc2)C(=O)/C1=C/c1ccc[nH]1 | -180.5*
CCOC(=O)C(CC)/C(C)=N\NC(=O)c1ccccc1O (stereo not given) | 93.5
COc1ccc(NC(=O)COc2ccc(/C=N/NC(=O)c3cccnc3)cc2OC)cc1 | -105.2*
O=C1c2ccccc2NC(c2ccco2)N1/N=C/c1ccco1 (stereo not given) | -92.4*
CCOc1ccc(C(=O)Cn2cnc3ccccc3c2=O)cc1 | -94.1*
Cc1nc2c(ccc3c2ccc2nc(C)sc23)s1 | -112.5*
Cc1nn(-c2ccccc2)c(Cl)c1/C=N/NC(=O)c1[nH]ncc1Br | -66.8*
COc1ccc(-c2nnc(SCc3ccccc3F)o2)cc1 | -162.6*
Cc1ccccc1Nc1nc(N)nc(COC(=O)c2ccccc2)n1 | -198.3*
NNc1nc2ccccc2c(=O)n1Cc1ccccc1 | -132.7*
O=S(=O)([N-]c1nc2ccccc2nc1-[n+]1ccc(-c2ccncc2)cc1)c1ccccc1 | -105.0*
Nc1c(C(=O)C2CC2)sc2nc3c(cc12)CCC3 | -161.4*
O=C1/C(=C/N(C(=O)c2ccco2)c2ccc(Cl)cc2)Sc2ccccc21 | -184.1*

Assay outcomes from PubChem.
